This passage reports outcome results from PubChem BioAssay (EPA / NIEHS).

Records with an inconclusive call do not appear. The source made the active and inactive calls. Rule for the calls: active = hit-call score of the fitted dose curve at least 0.9, where 1 is the maximum; inconclusive = response in the unintended direction; inactive = score below 0.9.

Chain of Nuclear receptor subfamily 1 group I member 3 (Homo sapiens) (Q14994 whole entry, looked up): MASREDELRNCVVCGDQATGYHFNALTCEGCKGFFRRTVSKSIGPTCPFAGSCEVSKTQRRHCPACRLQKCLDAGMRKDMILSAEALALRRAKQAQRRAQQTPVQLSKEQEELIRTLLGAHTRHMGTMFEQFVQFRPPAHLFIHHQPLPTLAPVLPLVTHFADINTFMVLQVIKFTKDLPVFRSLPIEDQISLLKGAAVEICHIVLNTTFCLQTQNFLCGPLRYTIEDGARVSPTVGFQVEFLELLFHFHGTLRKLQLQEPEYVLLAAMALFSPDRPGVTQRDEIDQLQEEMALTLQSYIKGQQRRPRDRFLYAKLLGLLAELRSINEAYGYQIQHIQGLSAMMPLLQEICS

The target of this experiment is Nuclear receptor subfamily 1 group I member 3 (Homo sapiens) (UniProt Q14994). In words: ATG_CAR_TRANS: Attagene TRANS-FACTORIAL HepG2 Assay for human Constitutive Androstane Receptor (CAR) (AID 2282969).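 Note: activators raise reporter mRNA above DMSO so AC50 marks induction.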 Conditions: HepG2 Attagene TRANS-FACTORIAL CAR reporter. How it is done:
ATG_TRANS is a cell-based, multiplexed-readout assay that uses HepG2, a human liver cell line, with measurements taken at 24 hours after chemical dosing in a 24-well plate.ATG_CAR_TRANS is one of 30 assay component(s) measured or calculated from the ATG_TRANS assay. It is designed to make measurements of mRNA induction, a form of inducible reporter, as detected with fluorescence intensity signals by Reverse transcription polymerase chain reaction (RT-PCR) and Capillary electrophoresis technology.Data from the assay component ATG_CAR_TRANS was analyzed into 1 assay endpoint. This assay endpoint, ATG_CAR_TRANS, was analyzed in the positive analysis fitting direction relative to DMSO as the negative control and baseline of activity. Using a type of inducible reporter, measures of mRNA for gain-of-signal activity can be used to understand the reporter gene at the transcription factor-level as they relate to the gene NR1I3. Furthermore, this assay endpoint can be referred to as a primary readout, because this assay has produced multiple assay endpoints where this one serves a reporter gene function. To generalize the intended target to other relatable targets, this assay endpoint is annotated to the nuclear receptor intended target family, where the subfamily is non-steroidal.
Human liver HepG2 cells are transiently transfected with multiple reporter transcription units (MRTUs) in 6-well plates using FuGene 6 reagent (Roche; 3 ml FuGene/1 mg DNA). The MRTU constructs are regulated by a cis-regulating element (promoter). […] A major difference between the CIS and TRANS system is that in CIS activities of endogenous TFs are measured, whereas the TRANS assay evaluates changes in activities of exogenous, chimeric NR-Gal4 proteins. […] At the end of 24 hour incubation, total RNA was isolated using TriZol reagent (Invitrogen). The isolated RNA is then reverse-transcribed using oligo(dT) primer and Mo-MLV reverse transcriptase (Invitrogen) with DNAse I (Ambion) treatment for 30 min. The one-tenth of the produced cDNA was amplified by PCR using Taq DNA polymerase (Invitrogen) and two reporter sequence-specific primers. The PCR products were fluorescently labeled by primer extension with 6-arboxyfluorescein (6-FAM) 5'-labeled reporter sequence-specific primer (2 min at 95 C, 20 s at 68 C and 10 min at 72 C) and these products were digested with 5U of HpaI (New England Biolabs) for 2h at 37 C. The fragments were purified using Qiaquick PCR columns (Qiagen), analyzed on an ABI 3130xL genetic analyzer (Applied Biosystems) with peak positions identified by using a set of X-rhodamine (ROX)-labeled MapMarker1000 molecular weight standards (BioVentures). The raw capillary electrophoresis data was processed using Attagraph software (Attagene).
On to `c1ccc2c(c1)Nc1ccccc1S2`, for which the result was inactive.
Consider `O=S(=O)(F)C(F)(F)C(F)(F)C(F)(F)C(F)(F)C(F)(F)C(F)(F)C(F)(F)C(F)(F)F`, for which the call was inactive.
With `CC(Cc1ccc(OCC(=O)O)cc1)NCC(O)c1csc(C(F)(F)F)n1` (stereo not given) the entry was “inactive”; with `CCN(CC)C1CCCCC1`, “inactive”; with `Cc1ccc2c(c1N)C(=O)c1ccccc1C2=O`, “inactive”.
With `CCCCOCCOP(=O)(OCCOCCCC)OCCOCCCC` the entry was “inactive”; with `CC1(C)CN=C(NN=C(/C=C/c2ccc(C(F)(F)F)cc2)/C=C/c2ccc(C(F)(F)F)cc2)NC1`, “inactive”.
Then `CCOP(=S)(S)OCC`, with “inactive”.
As to `CCOP(=O)(O)C(N)=O`, the result was inactive.
Then `COCCOCCO`, with “inactive”.
With `CCCCN(CCCC)SN(C)C(=O)Oc1cccc2c1OC(C)(C)C2` the entry was “inactive”; with `O=S1(=O)OCC2C(CO1)C1(Cl)C(Cl)=C(Cl)C2(Cl)C1(Cl)Cl` (stereo not given), “inactive”; with `CCCCc1ccc(O)cc1`, “inactive”.
With `[N-]=[N+]=[N-]` the entry was “inactive”; with `CO/N=C(/C(=O)OC)c1ccccc1COc1ccccc1C`, “inactive”.
For the molecule `O=C(CBr)OCc1ccccc1`, the molecule was called inactive.
Then `CCCN(CCC)c1c([N+](=O)[O-])cc(C(C)C)cc1[N+](=O)[O-]`, with “inactive”; and `Nc1ccc2ccccc2c1`, with “inactive”.
For `N#Cc1cc([N+](=O)[O-])ccc1N`, the molecule was called inactive.
With `CCCCCCCc1ccc(O)cc1` the entry was “inactive”; with `FC(F)(F)c1ccc(Cl)cc1`, “inactive”.
Turning to `O=c1ssc(Cl)c1Cl`, the call was inactive.
With `CCOc1ccc(C(C)(C)COCc2cccc(Oc3ccccc3)c2)cc1` the entry was “inactive”; with `Nc1cc2c3c(c1)C(c1ccccc1)=N[C@@H](NC(=O)c1cccnc1)C(=O)N3CC2`, “inactive”.
With `ClC(Cl)=C(c1ccc(Cl)cc1)c1ccccc1Cl` the entry was “inactive”; with `N#Cc1ccc(O)cc1`, “inactive”; with `Clc1ccc(Oc2ccccc2)cc1`, “inactive”.
Take `CCCCN(CC)C(=O)SCCC`: the call was inactive.
Then `C/C(=N\NC(=O)Nc1cc(F)cc(F)c1)c1ncccc1C(=O)O`, with “inactive”; and `CC(C)Nc1ccc(Nc2ccccc2)cc1`, with “inactive”; and `CCOP(=S)(OCC)SCn1nnc2ccccc2c1=O`, with “inactive”.
Then `Nc1ccc(Sc2ccc(N)cc2)cc1`, with “inactive”.
With `COC(=O)C(F)(F)C(F)(F)OC(F)(C(F)(F)F)C(F)(F)OC(F)=C(F)F` (stereo not given) the entry was “inactive”.
As to `c1ccc2c(c1)sc1ccccc12`, the result was inactive.
With `ClC1=C(Cl)C2(Cl)C3C(Cl)C(Cl)CC3C1(Cl)C2(Cl)Cl` (stereo not given) the entry was “inactive”; with `ClC(Cl)c1ccccc1`, “inactive”.
Then `CC(C)(C)c1ccccc1OP(=O)(Oc1ccccc1)Oc1ccccc1`, with “inactive”; and `CCCCC(CC)COP(=O)(Oc1ccccc1)Oc1ccccc1` (stereo not given), with “inactive”.
Then `O=NN1CCCC1`, with “inactive”; and `O=C(O)C(F)(F)OC(F)(F)C(F)(F)OC(F)(F)F`, with “inactive”.
